# Data taken from PubChem BioAssay (NCATS).
# Results filed as inconclusive are left out. Entries that show only a call come without a potency. Activity calls are given as the source filed them. Unless noted, calls come from the whole dose curve; as a rule, active = well fitted inhibition curve with a large enough effect; inconclusive = small, poorly fitted or top-dose-only effect; inactive = flat fitted curve, though single readings scatter.
# Legend:
# [1] = biological target: DNA dC->dU-editing enzyme APOBEC-3G (Homo sapiens) (UniProt Q9HC16); assay: qHTS for inhibitors of Vif-A3G interactions: Validation (AID 588379)
# How it was run: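 HeLa cells stably expressing Vif and A3G-eYFP, 700 cells/well, incubated overnight at 37 deg C, then exposed to compound overnight at 37 deg C. Inhibition of Vif-mediated degradation read as increased yellow fluorescence (Ex 488/Em 500-530) by laser-scanning cytometry.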
# [2] = biological target: Ubiquitin carboxyl-terminal hydrolase 1 (Homo sapiens) (UniProt O94782); assay: Inhibitors of USP1/UAF1: Pilot qHTS (AID 504865); note: nearly all actives have a fitted effect of over 35% in size; note: potency is the fitted concentration of half-maximal effect
# How it was run: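 USP1/UAF1 complex (1nM) preincubated with compound 15 min at room temperature, then Ub-Rho substrate (150nM final) added. Fluorescence read kinetically at 480/540 nm, 6 reads every 60 seconds. Buffer: 50mM HEPES pH 7.8, 0.5mM EDTA, 0.1 mg/ml BSA, 1mM TCEP, 0.01% Tween-20.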
# [3] = biological target: Glucocorticoid receptor (Homo sapiens) (UniProt P04150); assay: qHTS assay for small molecule agonists of glucocorticoid receptor signaling (AID 588532; active = well fitted curve in the direction sought with a large enough effect in the signal ratio, with a control signal flat; the % refers to the signal ratio); conditions: HeLa MMTV-bla, beta-lactamase ratio, agonist, 18 h; stronger effect = higher value; percent of dexamethasone control, DMSO zero
# How it was run: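 Using MMTV-bla HeLa cells in medium with 1% stripped FBS and 25 mM HEPES, compounds were titrated and incubated overnight-length (18 h). Beta-lactamase cleavage of CCF4 was quantified by dual-emission fluorescence.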
# [4] = biological target: Glucocorticoid receptor (Homo sapiens) (UniProt P04150); assay: qHTS assay for small molecule antagonists of glucocorticoid receptor signaling (AID 588533; active = well fitted inhibition curve with a large enough effect in the signal ratio, with a control signal flat, not every such curve was filed as active; the % refers to the signal ratio;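 note: cells stimulated with 2 nM dexamethasone as agonist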)
# How it was run: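 Antagonist-mode qHTS: compound titrations added to GRE-bla HeLa cells, then dexamethasone 2 nM final; 18 h, 37 C. CCF4 FRET fluorescence normalized to dexamethasone and DMSO; IC50 from Hill fit.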
# [5] = biological target: Peroxisome proliferator-activated receptor gamma (Homo sapiens) (UniProt P37231); assay: qHTS assay for small molecule antagonists of peroxisome proliferator-activated receptor gamma signaling (AID 588537; active = well fitted inhibition curve with a large enough effect in the signal ratio, with a control signal flat, not every such curve was filed as active; the % refers to the signal ratio;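 note: reporter cells co-stimulated with 50 nM rosiglitazone agonist during compound treatment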)
# How it was run: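 Inhibitors of agonist-stimulated UAS-bla reporter activity were sought in HEK293 cells; rosiglitazone (50 nM) defined full signal and DMSO baseline. Curves fitted to Hill model gave IC50 and efficacy.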
# [6] = biological target: Vitamin D3 receptor (Homo sapiens) (UniProt P11473); assay: qHTS assay for small molecule antagonists of vitamin D receptor signaling (AID 588541; calls by dose curve;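 note: receptor activated by calcitriol during compound treatment; series mostly up to about 77 µM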)
# How it was run: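 Antagonist-mode beta-lactamase reporter assay: HEK293T VDR-UAS-bla cells were exposed to titrated compound alongside 1-alpha,25-dihydroxyvitamin D3 at 3 nM final for 16 h. Values were normalized to the 50 nM agonist control and DMSO basal, with IC50 and efficacy from Hill equation fits.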
# [7] = biological target: Vitamin D3 receptor (Homo sapiens) (UniProt P11473); assay: qHTS assay for small molecule agonists of vitamin D receptor signaling (AID 588543; calls by dose curve)
# How it was run: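 GeneBLAzer VDR-UAS-bla HEK293T cells in 2% charcoal-stripped FBS medium were dosed with compound titrations for 16 h at 37 °C; CCF4 β-lactamase readout (405 nm ex, 460/530 nm em). EC50 and efficacy from Hill fits, normalized to 50 nM calcitriol (100%) and DMSO (0%).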
# [8] = biological target: Thyroid hormone receptor beta (Homo sapiens) (UniProt P10828); assay: qHTS assay for small molecule agonists of thyroid hormone receptor beta signaling (AID 588545; calls by dose curve)
# How it was run: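 In this cell-based screen, titrated compounds act on HEK 293 cells held in medium with 2% charcoal/dextran FBS, NEAA and pyruvate for 18 hrs at 37 C. Responses are expressed relative to T3 (10 nM) as 100% and basal DMSO as 0%.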
# [9] = qHTS assay for small molecule agonists of retinoid X receptor alpha signaling (AID 588544; calls by dose curve); conditions: HEK293T RXRa-UAS-bla, beta-lactamase reporter, 18 h; 530 nm emission
# [10] = biological target: Retinoic acid receptor RXR-alpha (Homo sapiens) (UniProt P19793); assay: as above
# Retinoic acid receptor RXR-alpha (Homo sapiens), sequence (P19793 whole entry, looked up): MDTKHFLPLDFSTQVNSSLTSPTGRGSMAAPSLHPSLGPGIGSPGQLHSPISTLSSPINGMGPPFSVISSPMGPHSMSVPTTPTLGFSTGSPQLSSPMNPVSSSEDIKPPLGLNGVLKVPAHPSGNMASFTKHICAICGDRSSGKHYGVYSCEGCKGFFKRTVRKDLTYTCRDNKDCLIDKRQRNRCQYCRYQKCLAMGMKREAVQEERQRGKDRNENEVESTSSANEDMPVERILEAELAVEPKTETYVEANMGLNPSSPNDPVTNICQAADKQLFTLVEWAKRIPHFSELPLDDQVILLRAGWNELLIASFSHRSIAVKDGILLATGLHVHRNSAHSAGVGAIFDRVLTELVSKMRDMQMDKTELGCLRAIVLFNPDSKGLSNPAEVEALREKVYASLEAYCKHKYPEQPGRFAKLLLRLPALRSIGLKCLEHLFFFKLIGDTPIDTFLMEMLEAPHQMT
# Vitamin D3 receptor (Homo sapiens), sequence (P11473 whole entry, looked up): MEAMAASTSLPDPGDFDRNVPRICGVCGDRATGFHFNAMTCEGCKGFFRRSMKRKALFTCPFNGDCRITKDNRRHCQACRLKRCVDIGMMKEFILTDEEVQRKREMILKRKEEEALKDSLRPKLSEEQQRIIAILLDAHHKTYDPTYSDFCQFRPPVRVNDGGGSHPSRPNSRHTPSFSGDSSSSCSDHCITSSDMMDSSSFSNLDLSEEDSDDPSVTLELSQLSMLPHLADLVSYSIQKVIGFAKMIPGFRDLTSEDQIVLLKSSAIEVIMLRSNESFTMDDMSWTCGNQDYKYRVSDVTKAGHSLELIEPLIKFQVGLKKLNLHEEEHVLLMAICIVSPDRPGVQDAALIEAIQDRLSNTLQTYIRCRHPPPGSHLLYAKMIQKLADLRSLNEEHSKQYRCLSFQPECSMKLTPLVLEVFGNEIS
# Thyroid hormone receptor beta (Homo sapiens), sequence (P10828 whole entry, looked up): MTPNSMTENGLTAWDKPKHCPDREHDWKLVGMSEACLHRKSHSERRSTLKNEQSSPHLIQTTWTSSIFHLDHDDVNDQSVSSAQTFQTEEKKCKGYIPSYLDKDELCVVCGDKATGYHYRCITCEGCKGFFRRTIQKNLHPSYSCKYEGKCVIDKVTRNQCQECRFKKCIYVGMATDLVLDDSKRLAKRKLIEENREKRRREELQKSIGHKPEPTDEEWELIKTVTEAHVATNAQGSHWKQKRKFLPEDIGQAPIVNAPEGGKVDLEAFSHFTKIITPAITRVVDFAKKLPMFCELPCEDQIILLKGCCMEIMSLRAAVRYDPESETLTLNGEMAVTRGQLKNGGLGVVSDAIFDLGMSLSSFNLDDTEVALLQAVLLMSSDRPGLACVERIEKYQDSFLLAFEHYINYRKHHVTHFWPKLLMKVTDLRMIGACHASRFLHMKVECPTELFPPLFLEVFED
# Glucocorticoid receptor (Homo sapiens), sequence (P04150 whole entry, looked up): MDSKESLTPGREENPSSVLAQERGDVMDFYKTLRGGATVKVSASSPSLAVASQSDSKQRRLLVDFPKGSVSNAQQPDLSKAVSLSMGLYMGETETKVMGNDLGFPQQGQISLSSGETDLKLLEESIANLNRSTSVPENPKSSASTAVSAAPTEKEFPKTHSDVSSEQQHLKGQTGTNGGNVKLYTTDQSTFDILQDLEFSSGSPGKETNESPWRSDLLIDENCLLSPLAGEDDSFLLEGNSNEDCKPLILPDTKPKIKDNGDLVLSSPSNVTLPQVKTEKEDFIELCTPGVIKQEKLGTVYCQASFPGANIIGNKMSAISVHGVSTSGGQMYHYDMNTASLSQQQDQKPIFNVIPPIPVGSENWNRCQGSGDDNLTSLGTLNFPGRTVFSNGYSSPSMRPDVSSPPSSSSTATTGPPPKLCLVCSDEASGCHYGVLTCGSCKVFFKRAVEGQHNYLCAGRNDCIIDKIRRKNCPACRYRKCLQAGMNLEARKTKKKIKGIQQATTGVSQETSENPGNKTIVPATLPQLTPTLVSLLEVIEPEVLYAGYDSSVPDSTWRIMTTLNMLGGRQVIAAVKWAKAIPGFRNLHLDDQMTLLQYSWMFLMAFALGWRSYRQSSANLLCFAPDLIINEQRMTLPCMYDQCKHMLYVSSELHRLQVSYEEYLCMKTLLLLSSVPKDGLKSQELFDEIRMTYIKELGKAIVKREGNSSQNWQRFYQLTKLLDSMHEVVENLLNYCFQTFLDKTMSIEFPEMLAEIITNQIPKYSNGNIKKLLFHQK
# DNA dC->dU-editing enzyme APOBEC-3G (Homo sapiens), sequence (Q9HC16 whole entry, looked up): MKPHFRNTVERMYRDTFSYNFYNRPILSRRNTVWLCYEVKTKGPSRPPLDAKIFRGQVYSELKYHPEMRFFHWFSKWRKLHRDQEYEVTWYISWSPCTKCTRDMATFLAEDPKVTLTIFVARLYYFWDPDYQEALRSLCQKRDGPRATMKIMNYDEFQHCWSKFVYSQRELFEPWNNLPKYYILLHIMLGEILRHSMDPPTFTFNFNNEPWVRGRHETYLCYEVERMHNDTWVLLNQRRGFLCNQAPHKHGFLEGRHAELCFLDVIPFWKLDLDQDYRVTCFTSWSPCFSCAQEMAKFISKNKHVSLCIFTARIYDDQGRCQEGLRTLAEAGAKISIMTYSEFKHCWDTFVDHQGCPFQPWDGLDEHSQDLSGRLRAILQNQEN
# Ubiquitin carboxyl-terminal hydrolase 1 (Homo sapiens), sequence (O94782 whole entry, looked up): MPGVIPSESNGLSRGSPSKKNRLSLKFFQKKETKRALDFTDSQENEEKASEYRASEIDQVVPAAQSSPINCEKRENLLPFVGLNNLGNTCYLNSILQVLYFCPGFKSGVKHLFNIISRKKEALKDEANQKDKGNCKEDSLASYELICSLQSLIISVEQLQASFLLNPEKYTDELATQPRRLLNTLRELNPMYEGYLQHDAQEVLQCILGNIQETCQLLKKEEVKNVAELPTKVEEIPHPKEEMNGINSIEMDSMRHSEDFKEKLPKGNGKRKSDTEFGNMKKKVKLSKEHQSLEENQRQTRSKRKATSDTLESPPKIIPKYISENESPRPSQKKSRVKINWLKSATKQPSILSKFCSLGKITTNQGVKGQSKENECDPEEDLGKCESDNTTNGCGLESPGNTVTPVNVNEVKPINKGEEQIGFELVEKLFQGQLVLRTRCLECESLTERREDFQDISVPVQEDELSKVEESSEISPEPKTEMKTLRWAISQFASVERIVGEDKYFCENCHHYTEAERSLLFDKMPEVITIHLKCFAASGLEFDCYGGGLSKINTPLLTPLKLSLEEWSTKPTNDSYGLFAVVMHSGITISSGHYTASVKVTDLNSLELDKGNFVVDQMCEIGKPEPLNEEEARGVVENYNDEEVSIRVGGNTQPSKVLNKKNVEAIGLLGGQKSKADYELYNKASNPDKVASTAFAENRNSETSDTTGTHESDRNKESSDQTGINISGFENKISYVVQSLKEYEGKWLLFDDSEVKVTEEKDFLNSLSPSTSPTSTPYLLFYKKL
# Peroxisome proliferator-activated receptor gamma (Homo sapiens), sequence (P37231 whole entry, looked up): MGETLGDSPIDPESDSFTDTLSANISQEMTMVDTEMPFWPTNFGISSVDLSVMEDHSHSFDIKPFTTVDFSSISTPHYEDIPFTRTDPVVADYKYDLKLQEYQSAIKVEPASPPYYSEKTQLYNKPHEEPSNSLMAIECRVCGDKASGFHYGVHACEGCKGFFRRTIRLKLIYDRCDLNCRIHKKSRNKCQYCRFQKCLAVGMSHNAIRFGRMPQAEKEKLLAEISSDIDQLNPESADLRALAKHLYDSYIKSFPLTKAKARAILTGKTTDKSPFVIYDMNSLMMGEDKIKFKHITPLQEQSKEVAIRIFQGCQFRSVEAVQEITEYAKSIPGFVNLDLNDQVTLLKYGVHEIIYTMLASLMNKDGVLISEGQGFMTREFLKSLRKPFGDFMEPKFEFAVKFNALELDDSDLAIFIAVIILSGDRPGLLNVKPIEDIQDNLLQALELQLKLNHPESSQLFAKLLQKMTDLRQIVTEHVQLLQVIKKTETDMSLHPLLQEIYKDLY
compound,measurement,setting,value
CC(C)(C)NC[C@H](O)COc1nsnc1N1CCOCC1,outcome,[1],inactive
CN=C(N)NCCC[C@H](N)C(=O)O,outcome,[1],inactive
CN1CCN(c2c(F)cc3c(=O)c(C(=O)O)cn4c3c2SCC4)CC1,Potency,[2],inactive
Cc1cccc(C)c1NC(=O)c1ccccc1C(=O)O,Potency,[2],inactive
C=CCN1CCc2nc(N)sc2CC1,Potency,[2],inactive
CC(C)[N+](C)(C)CC(O)COc1cccc2ccccc12 (configuration not stated),Potency,[2],inactive
Cc1ccc(O)c([C@H](CCN(C(C)C)C(C)C)c2ccccc2)c1,Potency,[2],inactive
CC(=O)Nc1ccc(OCC(O)CNC(C)C)cc1 (configuration not stated),Potency,[2],inactive
COP(=O)(OC)OC(c1ccc(Cl)cc1)P(=O)(OC)OC (configuration not stated),Potency,[2],inactive
Cc1cccc(C)c1NC(=O)CN1CCCC1,Potency,[2],inactive
O=C(NCCc1c[nH]c2ccccc12)c1cccnc1,Potency,[2],inactive
CCOCCn1c(N2CCCN(C)CC2)nc2ccccc21,Potency,[2],inactive
CCC(C(=O)OCCOCCN(CC)CC)c1ccccc1 (configuration not stated),Potency,[2],inactive
CC(C)Cn1cnc2c1c(=O)n(C)c(=O)n2C,Potency,[2],inactive
CCCCNC(=O)NS(=O)(=O)c1ccc(N)cc1,Potency,[2],inactive
CCCCCN=C(N)N/N=C/c1c[nH]c2ccc(OC)cc12,Potency,[2],inactive
Cc1ccc(-c2ncc(Cl)cc2-c2ccc(S(C)(=O)=O)cc2)cn1,Potency,[2],inactive
CN1CCN(c2cc3c(cc2F)c(=O)c(C(=O)O)cn3-c2ccc(F)cc2)CC1,Potency,[2],inactive
c1ccc(CC2=NCCN2)cc1,Potency,[2],inactive
CCOC(=O)Nc1ccc2c(c1)N(C(=O)CCN1CCOCC1)c1ccccc1S2,Potency,[2],inactive
COc1ccc2c(c1)c1c3n2CCN(C)C3=NCC1,Potency,[2],inactive
Nc1ccc(S(=O)(=O)NCc2ccccc2)cc1,Potency,[2],inactive
CC(=O)N[C@@H](CCC(=O)O)C(=O)O,Potency,[2],inactive
Cc1cc(C)cc(OCC2CNC(=O)O2)c1 (configuration not stated),Potency,[2],inactive
CCOc1ccccc1OCCN[C@H](C)Cc1ccc(OC)c(S(N)(=O)=O)c1,Potency,[2],inactive
CC(C)(Cc1c[nH]c2ccccc12)NCC(O)COc1ccccc1C#N (configuration not stated),Potency,[2],inactive
Nc1nc(-c2ccccc2)c(Br)c(=O)[nH]1,Potency,[2],inactive
COc1ccc(/C=N/NC(=O)c2ccncc2)cc1OC,Potency,[2],inactive
Cc1cc2c(OCC(CNC(C)(C)C)OC(=O)c3ccccc3)cccc2[nH]1 (configuration not stated),Potency,[2],inactive
N#CCC(=O)NN,Potency,[2],inactive
CCCCNc1ccc(C(=O)OCCOCCOCCOCCOCCOCCOCCOCCOCCOC)cc1,Potency,[2],inactive
O=C(CCCN1CC=C(n2c(=O)[nH]c3ccccc32)CC1)c1ccc(F)cc1,Potency,[2],inactive
Cc1cc(NS(=O)(=O)c2ccc(N)cc2)nc(C)n1,Potency,[2],inactive
O=C1C(O)=C(O)C(=O)C(O)=C1O,Potency,[2],50.1 µM (active)
C#C[C@]1(O)CC[C@H]2[C@@H]3CCc4cc(OC)ccc4[C@H]3CC[C@@]21C,Potency,[2],inactive
Cc1cc(-c2ccccc2)nnc1NCCN1CCOCC1,Potency,[2],inactive
Nc1nc(N)c(-c2ccccc2)s1,Potency,[2],inactive
FC(F)(F)C(F)(F)C(F)(F)C(F)(F)C(F)(F)C(F)(F)C(F)(F)C(F)(F)Br,Potency,[2],inactive
Cc1cccc(C)c1NC(=O)CN1CCCCCC1,Potency,[2],inactive
O=[N+]([O-])c1cccc(S(=O)(=O)NCCNS(=O)(=O)c2cccc([N+](=O)[O-])c2)c1,Potency,[2],inactive
C[N+]12CCC(CC1)C(OC(=O)C(O)(c1ccccc1)c1ccccc1)C2 (configuration not stated),Potency,[2],inactive
CC(=O)Nc1ccc(CC(=O)O)cc1,Potency,[2],inactive
O[C@@H](c1cc(C(F)(F)F)nc2c(C(F)(F)F)cccc12)[C@H]1CCCCN1,Potency,[2],inactive
CC(=O)NCCCCCC(=O)O,Potency,[2],inactive
Cc1c(-c2ccccc2)oc2c(C(=O)OCCN3CCCCC3)cccc2c1=O,Potency,[2],inactive
CN1CCN(CCC(=O)N2c3ccccc3Sc3ccc(C(F)(F)F)cc32)CC1,Potency,[2],inactive
C[N+]1(CC2COC(c3ccccc3)(C3CCCCC3)O2)CCCCC1 (configuration not stated),Potency,[2],inactive
CC(=O)Oc1ccc(C)cc1,Potency,[2],inactive
CCN(CC)CCOc1ccc2c(c1)C(=O)c1cc(OCCN(CC)CC)ccc1-2,Potency,[2],inactive
O=C(NC1CCN(CCc2c[nH]c3ccccc23)CC1)c1ccccc1,Potency,[2],inactive
CC(C)(C)NC[C@H](O)COc1cccc2c1CCCC2=O,Potency,[2],inactive
CC(=O)Nc1ccc(S(=O)(=O)Nc2ccc([N+](=O)[O-])cc2)cc1,Potency,[2],inactive
Cc1nc(-c2ccc(Cl)cc2)oc1COC(C)(C)C(=O)O,Potency,[2],inactive
N=C(N)N1CCc2ccccc2C1,Potency,[2],inactive
CCc1oc2ccccc2c1C(=O)c1cc(I)c(O)c(I)c1,Potency,[2],39.8 µM (active)
CC(C)Cc1ccc(CC(=O)O)cc1,Potency,[2],inactive
COc1cc(C(=S)N2CCOCC2)ccc1O,Potency,[2],inactive
CCN(CC)CCNc1ccc(CO)c2sc3ccccc3c(=O)c12,Potency,[2],inactive
O=C(O)C(Cc1cc(I)c(O)c(I)c1)c1ccccc1 (configuration not stated),Potency,[2],inactive
Cc1cc(CC(=O)O)c(C)n1-c1ccc(Cl)cc1,Potency,[2],inactive
CCNC(=O)/C=C/c1cccc(Br)c1,Potency,[2],inactive
COc1cc(C)nc(-n2nc(C)cc2OC)n1,Potency,[2],inactive
COc1ccc(C(=O)c2ccccc2O)c(O)c1,Potency,[2],inactive
CCc1oc2ccccc2c1C(=O)c1cc(Br)c(O)c(Br)c1,Potency,[2],31.6 µM (active)
CCN1/C(=C/C=C/c2sc3ccccc3[n+]2CC)Sc2ccccc21,Potency,[2],44.7 µM (active)
COc1cc(C(=O)NCc2ccc(OCCN(C)C)cc2)cc(OC)c1OC,Potency,[2],inactive
Cc1ccc2c(Br)cc(Br)c(O)c2n1,Potency,[2],inactive
NS(=O)(=O)c1ccc(Cl)c(S(N)(=O)=O)c1,Potency,[2],inactive
Nc1ccc(S(=O)(=O)Nc2cnc3ccccc3n2)cc1,Potency,[2],inactive
COc1ccc(CCN(C)CCCN2CCc3cc(OC)c(OC)cc3CC2=O)cc1OC,Potency,[2],inactive
NC(=O)n1c(O)c(C(=O)c2cccs2)c2cc(Cl)ccc21,Potency,[2],inactive
O=C(O)P(=O)(O)O,Potency,[2],inactive
CC(=O)O[C@]1(C(C)=O)CC[C@H]2[C@@H]3C=C(Cl)C4=CC(=O)CC[C@]4(C)[C@H]3CC[C@@]21C,Potency,[2],inactive
COc1ccc(CN(CCN(C)C)c2ncccn2)cc1,Potency,[2],inactive
C=C[C@@]1(C)CC(=O)[C@]2(O)[C@@]3(C)[C@@H](O)CCC(C)(C)[C@@H]3[C@H](O)[C@H](OC(C)=O)[C@@]2(C)O1,Potency,[2],inactive
same,activation,[3],3.9% (inactive)
same,outcome,[4],inactive
same,Potency,[5],inactive
same,Potency,[6],inactive
same,outcome,[7],inactive
same,outcome,[8],inactive
CC(=O)NC(=O)c1ccccc1O,Potency,[2],inactive
CN(C)CCC[C@@]1(c2ccc(F)cc2)OCc2cc(C#N)ccc21,Potency,[2],inactive
same,outcome,[1],inactive
COc1ccccc1N1CCN(CCCCNC(=O)c2ccc(-c3ccc(C(C)=O)cc3)cc2)CC1,Potency,[2],inactive
same,outcome,[1],inactive
OC[C@H]1O[C@@H]2O[C@H]3[C@H](O)[C@@H](O)[C@@H](O[C@H]4[C@H](O)[C@@H](O)[C@@H](O[C@H]5[C@H](O)[C@@H](O)[C@@H](O[C@H]6[C@H](O)[C@@H](O)[C@@H](O[C@H]7[C@H](O)[C@@H](O)[C@@H](O[C@H]8[C@H](O)[C@@H](O)[C@@H](O[C@H]1[C@H](O)[C@H]2O)O[C@@H]8CO)O[C@@H]7CO)O[C@@H]6CO)O[C@@H]5CO)O[C@@H]4CO)O[C@@H]3CO,Potency,[2],inactive
same,activation,[3],-6.02% (inactive)
same,max response,[9],2.91%
same,outcome,[10],inactive
same,outcome,[8],inactive
CC1(C)OC[C@@H]2O[C@@]3(C(=O)O)OC(C)(C)O[C@H]3[C@@H]2O1,Potency,[5],inactive
same,Potency,[6],inactive
same,outcome,[7],inactive
same,max response,[9],0.747%
same,outcome,[10],inactive
same,outcome,[8],inactive
